Screening results from PubChem.
Hits are enriched below; roughly 1.7% of the tested compounds scored in any of these assays.
ATG4B inh: ATG4B (human) cysteine protease inhibition; Q9Y4P1; ATG4B cleavage of LC3-PLA2, NBD-HPC fluorescence, 1 h; inhibition, % at 8.33 µM; hit rate 0.51% among 340,000; AID 504462; in the data active = inhibition above about 40%
SUMO1-SIM PPI: alters human SUMO1 binding to SIM partners; inhibition, % at 20 µM; hit rate 0.33% among 360,000; P63165; SUMO1 binding to a labelled peptide, TR-FRET, 1 h; in the data active = inhibition above about 37%
Neddylation inh: blocks human cullin neddylation; P61081+Q13564; inhibition, % at 25 µM; hit rate 0.58% among 360,000; TR-FRET cullin neddylation, biochemical; in the data active = inhibition above about 36%
Rin1-Abl PPI inh: human Rin1-Abl interaction inhibition; P00519+Q13671; TR-FRET Rin1/Abl binding, biochemical; inhibition, % at 7.35 µM; hit rate 0.4% among 360,000; in the data active = inhibition above about 5%, passing the limit was not always enough
ATG4B conf: confirmation of human ATG4B inhibitors; inhibition, % at 8.33 µM; shares compounds with ATG4B inh; ATG4B protease fluorescent substrate cleavage assay; hit rate 92% among 320; in the data active = inhibition above about 39%
PLA2 ctr: PLA2 (human) inhibition in ATG4B counter-screen. shares compounds with ATG4B inh. purified PLA2, NBD-C6-HPC fluorescence, 45 min. inhibition, % at 8.33 µM. hit rate 66% among 1,600; in the data active = inhibition above about 50%
Of the large screens only hits and unclear results are named; the others gave an inactive call (follow-up assays come after a bar, where shown).

Clc1ccc2c(NCc3ccccn3)ccnc2c1	none
O=C1CCCC2=C1C1(CCCCC1)N=C(Nc1nc3ccccc3s1)N2	ATG4B inh 55.1 | PLA2 ctr inactive
O=C(Nc1nc(-c2ccccc2)cs1)C1CCCN(S(=O)(=O)c2cccc([N+](=O)[O-])c2)C1 (centres undefined)	none
CC(=O)c1ccc(C(=O)N2CCCC(Nc3ccc(C(C)C)cc3)C2)s1 (centres undefined)	ATG4B inh 49 | PLA2 ctr 56
Cc1cccc(C)c1OCc1nc2ccccc2c(=O)n1/N=C/c1ccc(OCC(=O)O)cc1	ATG4B inh 53 | ATG4B conf 62 | PLA2 ctr inactive
CSc1nc(-c2cccs2)c(C#N)c(=O)[nH]1	none
COc1ccc(NC(=O)CSc2nc3ccsc3c(=O)n2CCC(=O)O)cc1	none (no result: ATG4B inh)
Cc1c(Cl)cccc1NC(=S)NC1CCN(Cc2ccccc2)CC1	ATG4B inh 48 | PLA2 ctr 58
COC1=C(Br)C(=O)c2ncccc2C1=O	ATG4B inh 69, SUMO1-SIM PPI 49 | ATG4B conf inactive | PLA2 ctr inactive
O=S(=O)(NC(CO)Cc1ccccc1)c1ccc(Br)cc1F (centres undefined)	none
Cc1cc(/C=N/n2c(COc3ccccc3)nc3ccccc3c2=O)c(O)c([N+](=O)[O-])c1	ATG4B inh 60 | ATG4B conf 53 | PLA2 ctr inactive
Nc1nc(SCc2ccccc2[N+](=O)[O-])c2ncn(Cc3ccccc3)c2n1	ATG4B inh 50.2 | PLA2 ctr 57.8
C/C(=N/NC(=O)CSc1nc2ccccc2s1)c1ccncc1	none
CC1CN(C2CCCCC2)C(=S)N(c2ccccc2)C1=O (centres undefined)	none
O=C(/C=C1\NC2(CCCC2)Cc2ccccc21)C(=O)N/N=C/c1ccc(O)c(O)c1	ATG4B inh 61 | PLA2 ctr 68
O=C(Nc1sc(-c2ccccc2)cc1C(=O)O)c1ccccc1	ATG4B inh 67.7 (not shown: Neddylation inh) | PLA2 ctr 81.0
CCC(CC)C(=O)N(C)c1c(C)nc2c(OCc3ccc(OC(F)F)cc3)cccn12	none (no result: ATG4B inh)
O=C(c1ccc(OC2CCN(C/C=C/c3ccccc3)CC2)cc1)N1CCCC1	none
COCC(=O)Nc1nc2n(n1)C(c1ccc(OC)cc1)CC(c1ccc(OC)cc1)N2 (centres undefined)	none
CCCCOCCCNC(=O)C[C@@H]1C[C@@]2(C(=O)OCC)CCC=C2N(Cc2ccc3c(c2)OCO3)C1=O	none (no result: ATG4B inh, Rin1-Abl PPI inh)
Oc1cccc(C2c3[nH]c4ccccc4c3CCN2Cc2ccoc2)c1 (centres undefined)	none
Cc1ccc2nc3c(c(Nc4ccc5c(c4)OCCO5)c2c1)CCC3	ATG4B inh 42.0 | ATG4B conf 64.7 | PLA2 ctr inactive
NC(CSC(c1ccccc1)(c1ccccc1)c1ccc2c(c1)OCO2)C(=O)O (centres undefined)	none (no result: ATG4B inh)
COc1ccccc1NC(=O)/C=C\C(=O)O	none
O=C1Nc2ccccc2S/C1=C/NCc1ccccc1Cl	ATG4B inh 55 | PLA2 ctr 61
N#Cc1ccc(C=NN2CCCCCC2)cc1	none
O=C(C[C@@H]1CC[C@H](NS(=O)(=O)c2ccccc2F)[C@@H](CO)O1)NCCCN1CCOCC1	none (no result: ATG4B inh, Rin1-Abl PPI inh)
Cc1nn(-c2ccccc2)c(N)c1N=Nc1ccc2ccccc2c1	ATG4B inh 78 | PLA2 ctr 91
COc1ccc(NC(=S)Nc2cccc([N+](=O)[O-])c2)cc1	none
CCOc1cc(OCC)cc(C(=O)N2CCC[C@H]2C(=O)N2CCC[C@H]2C(=O)N(C)Cc2ccccc2)c1	SUMO1-SIM PPI 59 (no result: ATG4B inh, Rin1-Abl PPI inh)
Cc1coc2cc3oc(=O)c(CCC(=O)NCCCn4ccnc4)c(C)c3cc12	none (not shown: Neddylation inh)
CCCc1c(C(=O)N/N=C/c2ccc(OCc3ccccc3)c(OC)c2)nnn1-c1nonc1N	none
O=C1Nc2ccc(F)cc2C12Nc1ccccc1-c1nnc(SCc3ccccc3Cl)nc1O2 (centres undefined)	ATG4B inh 43 | PLA2 ctr 77
Cn1c(N)c(C(=O)N2CCN(c3ccccc3)CC2)c(=O)n(C)c1=O	none (no result: ATG4B inh)
O=C(Nc1nc(-c2ccccc2)cs1)c1cccc([N+](=O)[O-])c1C(=O)O	ATG4B inh 55 | PLA2 ctr 65
O=C(COC(=O)CCc1nc2ccccc2n1-c1ccccc1)Nc1cccc(Cl)c1	none
O=c1nc(/C=C/c2ccccc2C(F)(F)F)cc(C(F)(F)F)[nH]1	ATG4B inh 45 | PLA2 ctr 59
COc1ccc(/C=N/Nc2cc(C)nc3ccccc23)cc1	none (not shown: Neddylation inh)
C[C@@H]1OC(C2CCCCC2)N(C)[C@H]2C[C@H]3c4[nH]c5ccccc5c4CCN3C[C@@H]12 (some centres undefined)	none (not shown: ATG4B inh, Neddylation inh)
COc1ccc(-c2cc3ccc(O)cc3oc2=O)cc1OC	none
CC1(C)C(O)=C(c2nc3ccccc3[nH]2)C(=N)N1c1ccccc1	Neddylation inh 41
CCC(c1nnnn1-c1ccc2c(c1)OCCO2)N1CCN(c2ccc(F)cc2)CC1 (centres undefined)	none (no result: ATG4B inh, Rin1-Abl PPI inh)
C#CCNC(=O)C[C@@H]1C[C@@]2(C(=O)OCC)CCC=C2N(Cc2ccc(Cl)cc2Cl)C1=O	none (no result: ATG4B inh, Rin1-Abl PPI inh)
C=CCC[C@@H](Cc1ccc(F)cc1)C(=O)OC[C@@H](NC(=O)[C@H](CC=C)CC(=O)N(CCO)Cc1ccccc1)c1ccccc1	ATG4B inh 53 | PLA2 ctr 76
C#CCOCCOCCOCCNc1nc(N2CCN(C(=O)CCCCCCCCCCNC(=O)[C@H]([C@@H](C)CC)n3cc(CCCCN=C(N)N)nn3)CC2)nc(N2CCN(C(=O)CCCCCCCCCCNC(=O)[C@H](CO)n3cc(CCCCCN)nn3)CC2)n1	ATG4B inh 54, SUMO1-SIM PPI 47
COc1ccc(NC(=S)NNc2ccc([N+](=O)[O-])cc2S(=O)(=O)Nc2ccc(C)cc2C)cc1	ATG4B inh 43 | PLA2 ctr 57
C=CCOC(=O)c1ccccc1C(=O)OCC1CO1 (centres undefined)	none
COc1ccc(N/C(=C2\CCCC2=O)C2CCCCC2)cc1	ATG4B inh 55.8 | PLA2 ctr 59.7
Cc1c(Cl)cccc1NC(=O)COC(=O)CCc1nc2ccccc2n1-c1ccccc1	ATG4B inh 50 | PLA2 ctr 53
COc1ccc(C(C(=O)NC2CCCC2)n2c(CSCCOc3ccccc3)nc3ccccc32)cc1 (centres undefined)	none (no result: ATG4B inh, Rin1-Abl PPI inh)
CCCc1ccc2c(C(F)(F)F)cc(C(F)(F)F)cc2n1	none (no result: ATG4B inh)
COCCCNc1nc2ccccc2nc1NS(=O)(=O)c1ccc(C)cc1	none
Cc1cnc(C)c(Nc2nc(C(N)Cc3ccc(C(F)(F)F)cc3)cs2)n1 (centres undefined)	none (no result: ATG4B inh)
O=C(c1cc(C2CCCCN2C(=O)CCCc2ccccc2)on1)N1CCOCC1 (centres undefined)	none (no result: ATG4B inh)
Cc1ccc(S(=O)(=O)N2[C@@H](c3ccc(C(C)(C)C)cc3)C(C(=O)O)=CC[C@H]2c2ccc(Cl)cc2)cc1	ATG4B inh 46 | PLA2 ctr 55
COc1cc(NS(=O)(=O)c2ccc(NC(=S)NC(=O)/C=C/c3ccco3)cc2)ncn1	ATG4B inh 56, SUMO1-SIM PPI 48 | ATG4B conf 46 | PLA2 ctr inactive
Cc1ccc(/C=C2\SC(=S)N(C(Cc3ccccc3)C(=O)O)C2=O)cc1 (centres undefined)	ATG4B inh 48 | ATG4B conf 79 | PLA2 ctr inactive
